target: AMP-activated protein kinase, AMPK (Homo sapiens) (UniProt P54646+O43741+P54619+Q9UGJ0+Q9Y478+Q13131+Q9UGI9); experiment: AMP-dependent Kinase enzyme assay. An in vitro enzyme assay that detects ADP turnover that is directly proportional to AMPK activity. This uses naive AMPK that is activated during the assay with MK-8722; assay type: functional; parameters: scale not given: direction of the effect not stated beside the values; settings: 30 µM

Row | Compound | Percent Effect [%]
1 | O=C(NCC(O)c1cccc(O)c1)C1CCN(C2CCCCC2)CC1 (centres undefined) | 0.496
2 | CCc1ccsc1C(=O)NC(C#N)CC(C)C (centres undefined) | -7.05
3 | CSCC(C)(O)CNS(=O)(=O)c1cccc(Cl)c1 (centres undefined) | -5.75
4 | CC(C)[C@@H]1CN(C(=O)C2(c3ccccc3)CC2)C[C@H]1C(=O)O | -2.56
5 | CC1(c2ncc(CN3CCSCC3)cn2)CCCCO1 (centres undefined) | -1.61
6 | Cc1cc(N2CCC(n3cc(CN4CCSCC4)nn3)CC2)ccn1 | 2.21
7 | COc1ccccc1CC(C)CC(=O)N(C)Cc1cc(C)on1 (centres undefined) | 3.99
8 | Cc1cc(N2CCCC2)nc(CNS(=O)(=O)Cc2ccccc2)n1 | 5.01
9 | O=C(c1cc(C2CC2)on1)N1C[C@H]2CC[C@](O)(c3ccc(F)cc3)[C@H]2C1 | 12.8
10 | COc1nccc(N2CC[C@@H](N3CCN(C)CC3)[C@H](O)C2)c1C#N | -9.72
11 | CC(NC(=O)N1CCCC1)c1ccc(S(N)(=O)=O)cc1 (centres undefined) | 9.72
12 | CC(C)(C)NC(=O)C1CCCCN1Cc1nccn1CC(F)(F)F (centres undefined) | -2.34
13 | COc1ccc(C)cc1CN(CC(N)=O)C(C)C | 0.855
14 | CCc1c(C)nn2c(O)cc(C3CCN(C(=O)c4ccccn4)C3)nc12 (centres undefined) | 4.34
15 | Cn1ncnc1NCc1ccc(Br)cc1 | 6.33
16 | CNC(=O)Cc1ccc(NC(=O)NCC(C)c2ncc(C)s2)cc1 (centres undefined) | -3.25
17 | O=C1CN(C(=O)c2cc3ccc(Br)cc3[nH]2)CCN1 | 91
18 | Cc1cccnc1NC(=O)c1ccc(F)c(S(=O)(=O)N2CCC2)c1 | -5.84
19 | COc1ccc(Cl)cc1C(=O)NCc1cnn(C)c1C | 7.53
20 | CN(Cc1ccc(OCC(=O)N2CCOCC2)cc1)S(C)(=O)=O | -30.8

Row | Compound | Percent Effect [%]
21 | CC(C)c1cc(NC(=O)Cn2cnc3ccccc3c2=O)[nH]n1 | 6.52
22 | CCOC(=O)CC1CCCCN1C(=O)c1cccc2ccnn12 (centres undefined) | -6.64
23 | NC(=O)c1cc2c(nc1CC1CCCCO1)CCC2 (centres undefined) | -4.87
24 | CC(Oc1cccc(Cl)c1)C(=O)Nc1cnn(CC(=O)NC2CC2)c1 (centres undefined) | 1.4
25 | Cc1c(C(=O)NCC(C)(C)S(C)(=O)=O)cccc1-c1ccccn1 | 11.1
26 | COC(=O)c1ncccc1N1CCCCC1 | 2.81
27 | CN(Cc1cc(Br)cn1C)C(=O)Cc1cccnc1 | -10.2
28 | O=C(NCc1nnc2n1CCCC2)c1ccc(C2CCCO2)s1 (centres undefined) | -8.64
29 | CC1CCC(O)(CSc2nnnn2C2CC2)CC1 (centres undefined) | 6.07
30 | CN(C)c1ccc(C(=O)Nc2ccn(CCc3ccncc3)n2)cn1 | 14.4
31 | Cn1ccc(N2CCCC(NC(=O)c3ccsc3)C2=O)n1 (centres undefined) | -4.2
32 | CN(C)c1nc(N)nc(CN2CCCC(c3ccccc3)CC2)n1 (centres undefined) | -3.69
33 | O=C1CCCCN1Cc1cccc(OC(F)F)c1 | 11.1
34 | Cc1ncc(C(=O)N2CCOC(C(=O)N3CCCCC3)C2)c(C)n1 (centres undefined) | -4.59
35 | O=C(c1ccncc1)N1CCC(Oc2cccc(C(F)(F)F)c2)CC1 | -1.49
36 | CCOc1cc(NC(=O)N2CCC3(CCOCC3)C2)ccc1C | -0.853
37 | C=C(C)COc1cccc(CNCc2nc3ccccc3c(=O)[nH]2)c1 | 1.56
38 | Cc1nnc(NC(=O)NCCN(C(=O)OC(C)(C)C)C2CC2)s1 | -6.8
39 | CCCOc1cc(CNC(=O)Nc2cccc(C(C)=O)c2)ccn1 | -3.21
